In PubChem BioAssay AID434970 (Sanford-Burnham Center for Chemical Genomics, 2010) one finds activation factor and activity change, negative = activation data, which are given here for 58 compounds.

Out of some 11,000 compounds screened, about 310 (2.8%) were called active. The sample holds actives, similar compounds and a random draw of the others, so the mix is not that of the screen. Rule as the data show it: active = activity change below about -85%; inactive = the rest.

This experiment relates to intestinal alkaline phosphatase [Mus musculus]. The experiment is described as follows: activators of mouse IAP, confirmation, biochemical, luminescence, single concentration (AID 434970). The conditions noted are these: purified mouse IAP, CDP-Star luminescence, 30 min, at 10 µM; activation factor: measured here: IAP activation factor, stronger effect = higher value; activity change, negative = activation: stronger effect = lower value.
As for `O=C(Nc1ccc(Cl)cc1)N1CCC(c2nc(-c3ccccc3Cl)no2)CC1`, the activation factor stood at 1.1 and the activity change, negative = activation was -9.8% (inactive).
For `CC(=O)Nc1ccc(C(=O)OCC(=O)NC(=O)NC2CCCCC2)cc1`, the activation factor was found to be 0.997 and the activity change, negative = activation is 0.3% (inactive).
For `CC(Sc1nc2ccccc2n1C)C(=O)NC(c1ccccc1)c1ccccc1` (stereo unspecified) the same measures were 0.982 and 1.75% (inactive).
Consider `O=C(Nc1cccc(Cl)c1)Nc1ccc2c(c1)OCO2`, for which the activation factor was determined as 2.46 and the activity change, negative = activation is -146% (active).
Turning to `CC(CN1CCN(C)CC1)OC(=O)c1ccc(Cl)cc1` (stereo unspecified), the activation factor turned out to be 0.929 and the activity change, negative = activation was 7.05% (inactive).
Consider `C#CCOCCOCCOCCNc1nc(N2CCN(C(=O)CCCCCCCCCCNC(=O)[C@H]([C@@H](C)CC)n3cc(CCCCCN)nn3)CC2)nc(N2CCN(C(=O)CCCCCCCCCCNC(=O)[C@H](CO)n3cc(CCCCCN)nn3)CC2)n1`, for which the activation factor amounted to 2.51 and the activity change, negative = activation is -151% (active).
For `COC(=O)c1ccc(S(=O)(=O)N2CCCCCC2)cc1` the same measures were 0.874 and 12.6% (inactive).
Taken in the same sequence, the figures for `Cc1ccc(S(=O)(=O)N2CCC(C(=O)Nc3ccc(C(C)C)cc3)CC2)cc1` were 3.49 and -249% (active).
Turning to `Cc1cc(C)c(NC(=S)NC(NC(=O)c2ccccc2)C(Cl)(Cl)Cl)c(C)c1` (stereo unspecified), the activation factor was found to be 1.28 and the activity change, negative = activation was -28.3% (inactive).
Consider `CCN(C1CCCCC1)S(=O)(=O)c1cc(C)ccc1OC`, for which the activation factor was found to be 1.04 and the activity change, negative = activation was -4.35% (inactive).
For `CCCCCCN(C(=O)CCCN1C(=O)NC(c2ccc(-c3ccccc3)cc2)C(C(=O)OCc2ccccc2)=C1C)C(C)C(=O)NCCCC` (stereo unspecified), the activation factor turned out to be 1.42 and the activity change, negative = activation was -41.5% (inactive).
`Cc1cccc(C2=NN(c3ccccc3)[C@@H](C(=O)N3CCOC3=O)[C@@H]2c2ccccc2)c1`: the activation factor came out at 0.97 and the activity change, negative = activation is 3% (inactive).
For `O=C(COc1ccccc1Cl)OCC(=O)N1CCN(S(=O)(=O)c2ccccc2)CC1` the same measures were 0.883 and 11.7% (inactive).
On to `COc1ccccc1C(=O)Nc1cccc(SC)c1`, for which the activation factor is 1.12 and the activity change, negative = activation is -11.6% (inactive).
Turning to `COc1cc2c(c(OC)c1OC)C(c1ccccc1C)CC(=O)O2` (stereo unspecified), the activation factor was 1.07 and the activity change, negative = activation is -6.55% (inactive).
For `CC(C)COc1ccc(CNC(=S)NCc2ccccc2)cc1` the same measures were 1.12 and -11.7% (inactive).
For the compound `COc1ccc(C(=O)NC(Oc2ccccc2)C(Cl)(Cl)Cl)cc1` (stereo unspecified), the activation factor was 1.06 and the activity change, negative = activation is -6.15% (inactive).
With `COc1cc2c(cc1OC)[C@@H](NC(=O)COc1ccccc1)[C@H](OCc1ccccc1)C2`, the activation factor worked out at 1.07 and the activity change, negative = activation is -6.55% (inactive).
Take `CCC1(COC(=O)Nc2cccc(Cl)c2)COC1`: the activation factor came to 1.16 and the activity change, negative = activation was -16.4% (inactive).
As for `O=C(Nc1ccccc1-c1ccccc1)NC1CC2CCCC(C1)N2CCc1ccccc1` (stereo unspecified), the activation factor is 1.76 and the activity change, negative = activation was -76.2% (inactive).
Regarding `CCCCCCCCCCCC(=O)NC(C(=O)OCC)C(O)c1cccc([N+](=O)[O-])c1` (stereo unspecified), the activation factor was found to be 1.03 and the activity change, negative = activation is -2.65% (inactive).
Regarding `COCCNC(=O)CN(C)S(=O)(=O)c1ccc2c(c1)OCCO2`, the activation factor came to 0.928 and the activity change, negative = activation was 7.15% (inactive).
Taken in the same sequence, the figures for `Cc1ccc(NC2=NC(C(=O)Nc3ccc(C)c(C)c3)CC(=O)N2)cc1` (stereo unspecified) were 0.958 and 4.15% (inactive).
Turning to `COC(=O)[C@H]1C2CCC(C(=O)OC)(CC2)[C@H]1C(=O)OC`, the activation factor was 0.915 and the activity change, negative = activation was 8.55% (inactive).
For `C=C(C)c1cccc(C(C)(C)NC(=O)NC(c2ccccc2)c2ccc(OC)cc2)c1` (stereo unspecified), the activation factor was 4.59 and the activity change, negative = activation is -359% (active).
`CC(NC(=S)NC1CCC(C(C)(C)C)CC1)c1ccccc1` (stereo unspecified): the activation factor was determined as 1.7 and the activity change, negative = activation is -69.9% (inactive).
For the compound `Fc1ccc(CNc2nc(-c3ccco3)cc(C(F)(F)F)n2)cc1`, the activation factor was 0.991 and the activity change, negative = activation is 0.9% (inactive).
For `N#Cc1c2c(c(NCCCN3CCOCC3)n3c1nc1ccccc13)CCC2` the same measures were 0.904 and 9.6% (inactive).
Turning to `O=S(=O)(c1ccc2ccccc2c1)N1CCCOC1`, the activation factor was 1.17 and the activity change, negative = activation is -16.5% (inactive).
For `O=C(NCCc1ccc(Cl)cc1)Nc1cccc(Cl)c1` the same measures were 1.92 and -92.5% (inactive).
As to `CCn1nnnc1SCC(=O)Nc1ccc2c(c1)OCO2`, the activation factor was found to be 0.992 and the activity change, negative = activation was 0.8% (inactive).
As to `FC(F)Sc1ccc(NC(=S)NCc2ccccc2)cc1`, the activation factor came to 1.27 and the activity change, negative = activation was -26.5% (inactive).
Take `C[C@H](CO)N1C[C@H](C)[C@@H](CN(C)S(=O)(=O)c2cccs2)Oc2ccc(NC(=O)NC3CCCCC3)cc2C1=O`: the activation factor worked out at 2.6 and the activity change, negative = activation was -160% (active).
Taken in the same sequence, the figures for `CSc1nc(Oc2ccc(=O)n(C)n2)nc(N(C)C)n1` were 1.07 and -6.65% (inactive).
Take `CC(C)OCCCNC(=O)C(=O)NCCCOC(C)C`: the activation factor was found to be 0.962 and the activity change, negative = activation was 3.8% (inactive).
Taken in the same sequence, the figures for `CC(Cc1cccs1)NC(=O)Nc1ccc(Cl)c(Cl)c1` (stereo unspecified) were 0.945 and 5.6% (inactive).
Turning to `Cc1cccc(C2=NN(c3ccccc3)[C@H](CO)[C@H]2c2ccc(F)cc2)c1`, the activation factor was 1.73 and the activity change, negative = activation is -72.7% (inactive).
As to `Cc1cc2oc(=O)cc(-c3ccccc3)c2c(C)c1-c1ccc(N(C)C)cc1`, the activation factor was 0.885 and the activity change, negative = activation is 11.4% (inactive).
In the case of `Cc1ccc(NC(=O)Cn2cccc2)c(C)c1`, the activation factor is 1.01 and the activity change, negative = activation was -1.25% (inactive).
In the case of `Cc1cc(NC(=O)c2ccc(C)s2)n(-c2ccccc2)n1`, the activation factor worked out at 1.01 and the activity change, negative = activation is -0.8% (inactive).
With `C[C@H](CO)N1C[C@H](C)[C@@H](CN(C)C(=O)Nc2ccc(C(F)(F)F)cc2)Oc2ccc(NC(=O)NC3CCCCC3)cc2C1=O`, the activation factor was 1.76 and the activity change, negative = activation was -76.3% (inactive).
In the case of `O=C(Nc1cccc(Cl)c1)Nc1cc(S(=O)(=O)N2CCCCC2)ccc1Cl`, the activation factor worked out at 2.08 and the activity change, negative = activation is -108% (active).
On to `COC(=O)c1ccc(Nc2cc(C)nc3ncnn23)cc1`, for which the activation factor was 1.03 and the activity change, negative = activation was -3.5% (inactive).
As for `CCOc1ccc(CCNC(=O)c2cc(-c3ccccc3)c(N3CCOCC3)s2)cc1`, the activation factor was 2.1 and the activity change, negative = activation is -110% (active).
As for `CN1CCN(c2ccc(Cl)cc2NC(=O)c2ccc(S(=O)(=O)N3CCCCCC3)cc2)CC1`, the activation factor worked out at 0.982 and the activity change, negative = activation is 1.75% (inactive).
Regarding `CN(C)CCCNC(=O)C[C@H]1C[C@H](C(=O)N2CCCCC2)[C@@]2(CCc3ccccc3)c3[nH]c4cc(CCC(=O)N(C)C)ccc4c3CCN2C1=O`, the activation factor was 1.1 and the activity change, negative = activation was -10.1% (inactive).
`O=C(CCCC(=O)N(CC(=O)NC1CCCCC1)Cc1ccccc1)Nc1ccccn1`: the activation factor came to 1.16 and the activity change, negative = activation was -15.6% (inactive).
`O=C(CSc1nnc(Cn2nnc3ccccc32)o1)Nc1ccc(Cl)cc1`: the activation factor worked out at 0.985 and the activity change, negative = activation was 1.5% (inactive).
For the compound `Cc1ccc(C(=O)NCC(=O)O)cc1S(=O)(=O)N1CCCCC1`, the activation factor amounted to 0.994 and the activity change, negative = activation was 0.55% (inactive).
For `C#CCOCCOCCOCCNc1nc(N2CCN(C(=O)CCCCCCCCCCNC(=O)Cn3cc(CCCCCN)nn3)CC2)nc(N2CCN(C(=O)CCCCCCCCCCNC(=O)[C@H]([C@@H](C)CC)n3cc(CCCCN=C(N)N)nn3)CC2)n1` the same measures were 10 and -904% (active).
Consider `CCOC(=O)N1CCN(C(=O)c2ccc3c(=O)n(CCC4=CCCCC4)c(=O)[nH]c3c2)CC1`, for which the activation factor was 0.936 and the activity change, negative = activation is 6.4% (inactive).
For `O=C(O)CS(=O)(=O)c1ccc(Oc2ccc(S(=O)(=O)CC(=O)O)cc2)cc1` the same measures were 1.1 and -10.4% (inactive).
For `CC(C)CC(c1nnnn1Cc1cccs1)N1CCN(c2nc3ccccc3s2)CC1` (stereo unspecified) the same measures were 0.985 and 1.5% (inactive).
On to `CCn1cc(CN2CCC(C(=O)Nc3cccc(-c4cccc(Cl)c4)c3)CC2)cn1`, for which the activation factor amounted to 4.29 and the activity change, negative = activation is -329% (active).
On to `Cc1ccc(NC(=O)NCC2CCN(Cc3cccc(Cl)c3)CC2)cc1Cl`, for which the activation factor was 1.87 and the activity change, negative = activation was -87.3% (active).
For `CCOC(=O)N1CCC(NC(=O)C2CCC(Cn3c(=O)[nH]c4ccccc4c3=O)CC2)CC1` (stereo unspecified), the activation factor worked out at 0.908 and the activity change, negative = activation is 9.15% (inactive).
With `CCOC(=O)C1=CNS(=O)(=O)NC1c1ccc(C)cc1` (stereo unspecified), the activation factor worked out at 0.96 and the activity change, negative = activation was 4.05% (inactive).
Turning to `COc1ccccc1/C=C/CN1CCC(n2nccc2NC(=O)CCc2ccccc2)CC1`, the activation factor amounted to 2.21 and the activity change, negative = activation was -121% (active).
